For 20 molecules, binding signal results are on record in paper PMC9911399, “Two distinct binding modes provide the RNA-binding protein RbFox with extraordinary sequence specificity”.

Residue numbers refer to the chain shown, from its start. The full ranking holds about 16,000 sequences; the median of “ka relative to ugcaugu” is about 0.096, and the highest 2% start at about 0.35. This excerpt belongs to a sample that is enriched for the highest values.

First the molecules themselves.
B1: GAUGAAA (DNA:RNA)
RNA: GGGAGACCGGAAUUCAGAUUGUCCGAUGAAAUUAAAUCCCGUCGUAGCCACCA
DNA 1: CAATCTGAATTCCGGTCTCCC
DNA 2: TGGTGGCTACGACGGGATT
B2: ACAUGUU (DNA:RNA)
RNA: GGGAGACCGGAAUUCAGAUUGUCCACAUGUUUUAAAUCCCGUCGUAGCCACCA
DNA 1: CAATCTGAATTCCGGTCTCCC
DNA 2: TGGTGGCTACGACGGGATT
B3: CCGCCUC (DNA:RNA)
RNA: B2 RNA with A25C, A27G, U28C, G29C, U31C
DNA 1: CAATCTGAATTCCGGTCTCCC
DNA 2: TGGTGGCTACGACGGGATT
B4: GUGAUUG (DNA:RNA)
RNA: B2 RNA with A25G, C26U, A27G, U28A, G29U, U31G
DNA 1: CAATCTGAATTCCGGTCTCCC
DNA 2: TGGTGGCTACGACGGGATT
B5: GUGACUG (DNA:RNA)
RNA: B2 RNA with A25G, C26U, A27G, U28A, G29C, U31G
DNA 1: CAATCTGAATTCCGGTCTCCC
DNA 2: TGGTGGCTACGACGGGATT
B6: GUGACCG (DNA:RNA)
RNA: B1 RNA with A26U, U27G, G28A, A29C, A30C, A31G
DNA 1: CAATCTGAATTCCGGTCTCCC
DNA 2: TGGTGGCTACGACGGGATT
B7: GGUGUGA (DNA:RNA)
RNA: B1 RNA with A26G, A29U, A30G
DNA 1: CAATCTGAATTCCGGTCTCCC
DNA 2: TGGTGGCTACGACGGGATT
B8: GGUGAUU (DNA:RNA)
RNA: B1 RNA with A26G, A30U, A31U
DNA 1: CAATCTGAATTCCGGTCTCCC
DNA 2: TGGTGGCTACGACGGGATT
B9: GUGAAUC (DNA:RNA)
RNA: B1 RNA with A26U, U27G, G28A, A30U, A31C
DNA 1: CAATCTGAATTCCGGTCTCCC
DNA 2: TGGTGGCTACGACGGGATT
B10: GUGAUCG (DNA:RNA)
RNA: B1 RNA with A26U, U27G, G28A, A29U, A30C, A31G
DNA 1: CAATCTGAATTCCGGTCTCCC
DNA 2: TGGTGGCTACGACGGGATT
B11: GUCGUGA (DNA:RNA)
RNA: B1 RNA with A26U, U27C, A29U, A30G
DNA 1: CAATCTGAATTCCGGTCTCCC
DNA 2: TGGTGGCTACGACGGGATT
B12: UUGACUG (DNA:RNA)
RNA: B2 RNA with A25U, C26U, A27G, U28A, G29C, U31G
DNA 1: CAATCTGAATTCCGGTCTCCC
DNA 2: TGGTGGCTACGACGGGATT
B13: GCGUGAA (DNA:RNA)
RNA: B2 RNA with A25G, A27G, U30A, U31A
DNA 1: CAATCTGAATTCCGGTCTCCC
DNA 2: TGGTGGCTACGACGGGATT
B14: GGUGAUG (DNA:RNA)
RNA: B1 RNA with A26G, A30U, A31G
DNA 1: CAATCTGAATTCCGGTCTCCC
DNA 2: TGGTGGCTACGACGGGATT
B15: GUGAUUC (DNA:RNA)
RNA: B2 RNA with A25G, C26U, A27G, U28A, G29U, U31C
DNA 1: CAATCTGAATTCCGGTCTCCC
DNA 2: TGGTGGCTACGACGGGATT
B16: ACCUAUU (DNA:RNA)
RNA: B2 RNA with A27C, G29A
DNA 1: CAATCTGAATTCCGGTCTCCC
DNA 2: TGGTGGCTACGACGGGATT
B17: GCUCCGG (DNA:RNA)
RNA: B1 RNA with A26C, G28C, A29C, A30G, A31G
DNA 1: CAATCTGAATTCCGGTCTCCC
DNA 2: TGGTGGCTACGACGGGATT
B18: AUCUGAU (DNA:RNA)
RNA: B2 RNA with C26U, A27C, U30A
DNA 1: CAATCTGAATTCCGGTCTCCC
DNA 2: TGGTGGCTACGACGGGATT
B19: UCGGCUA (DNA:RNA)
RNA: B2 RNA with A25U, A27G, U28G, G29C, U31A
DNA 1: CAATCTGAATTCCGGTCTCCC
DNA 2: TGGTGGCTACGACGGGATT
B20: AAGGAAC (DNA:RNA)
RNA: B1 RNA with G25A, U27G, A31C
DNA 1: CAATCTGAATTCCGGTCTCCC
DNA 2: TGGTGGCTACGACGGGATT

The experiment deals with T1, RBFOX1 RRM RbFoxmut (Fox-RRM*) (Homo sapiens, UniProt Q9NWB1 109-208, R118D;E147R;N151S;E152T).
T1 sequence: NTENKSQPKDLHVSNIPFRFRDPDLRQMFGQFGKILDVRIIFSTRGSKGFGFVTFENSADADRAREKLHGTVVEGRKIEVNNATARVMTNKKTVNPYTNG
As to the kind of experiment: EMSA; HiTS-Eq, 1 nM pool, 10 min; buffer printed only for the single-RNA assays: 10 mM Tris pH 7.5, 150 mM NaCl, 3.4 mM EDTA, 0.001% NP-40, 30 C. Conditions: tags: His6 N-terminal (pET28a); label: 5' 32P. A digest of the protocol:
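A pool of RNA with 7 randomized nucleotides, 5′-radiolabelled and with DNA-annealed flanks, was equilibrated at 1 nM for 10 min in 50 µL with purified RbFox RRM, wild type or mutant, across increasing protein concentrations. Free RNA was separated by 8% native PAGE, excised, reverse-transcribed, barcoded by PCR and sequenced. Relative association constants were obtained from read-count changes of each RNA species versus the control reaction and normalised to the cognate motif.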
For the molecule B1, the binding signal was 0.0758 KA relative to UGCAUGU. Under B2 stands 0.127 KA relative to UGCAUGU; under B3, 0.0617 KA relative to UGCAUGU; under B4, 0.454 KA relative to UGCAUGU. In the case of B5 it was 0.387 KA relative to UGCAUGU. In the case of B6, the binding signal is 0.162 KA relative to UGCAUGU. For B7, the binding signal was 0.112 KA relative to UGCAUGU. As to B8, the binding signal was 0.0776 KA relative to UGCAUGU. Take B9: the binding signal was 0.42 KA relative to UGCAUGU. For the molecule B10, the binding signal is 0.32 KA relative to UGCAUGU. In the case of B11 it was 0.126 KA relative to UGCAUGU; in that of B12, 0.243 KA relative to UGCAUGU.

As to B13, the binding signal was 0.119 KA relative to UGCAUGU. Regarding B14, the binding signal is 0.412 KA relative to UGCAUGU. Turning to B15, the binding signal is 0.159 KA relative to UGCAUGU. In the case of B16, the binding signal is 0.107 KA relative to UGCAUGU. Take B17: the binding signal was 0.0646 KA relative to UGCAUGU. Under B18 stands 0.0592 KA relative to UGCAUGU; under B19, 0.106 KA relative to UGCAUGU; under B20, 0.057 KA relative to UGCAUGU.
